Drawing on ChEMBL document CHEMBL1201862, “PubChem BioAssay data set” (2004), this text covers Potency for 1 molecule.

The structures appear in SMILES notation. Among all 270,000 compounds or so, about 5,800 (2.1%) were called active. Inconclusive results (about 16%) are left out. The calls are words filed in the database; no cut-off is given here. The sample as a whole holds a higher share of actives than the screen did.

Chain of Microtubule-associated protein tau (Homo sapiens) (P10636 whole entry): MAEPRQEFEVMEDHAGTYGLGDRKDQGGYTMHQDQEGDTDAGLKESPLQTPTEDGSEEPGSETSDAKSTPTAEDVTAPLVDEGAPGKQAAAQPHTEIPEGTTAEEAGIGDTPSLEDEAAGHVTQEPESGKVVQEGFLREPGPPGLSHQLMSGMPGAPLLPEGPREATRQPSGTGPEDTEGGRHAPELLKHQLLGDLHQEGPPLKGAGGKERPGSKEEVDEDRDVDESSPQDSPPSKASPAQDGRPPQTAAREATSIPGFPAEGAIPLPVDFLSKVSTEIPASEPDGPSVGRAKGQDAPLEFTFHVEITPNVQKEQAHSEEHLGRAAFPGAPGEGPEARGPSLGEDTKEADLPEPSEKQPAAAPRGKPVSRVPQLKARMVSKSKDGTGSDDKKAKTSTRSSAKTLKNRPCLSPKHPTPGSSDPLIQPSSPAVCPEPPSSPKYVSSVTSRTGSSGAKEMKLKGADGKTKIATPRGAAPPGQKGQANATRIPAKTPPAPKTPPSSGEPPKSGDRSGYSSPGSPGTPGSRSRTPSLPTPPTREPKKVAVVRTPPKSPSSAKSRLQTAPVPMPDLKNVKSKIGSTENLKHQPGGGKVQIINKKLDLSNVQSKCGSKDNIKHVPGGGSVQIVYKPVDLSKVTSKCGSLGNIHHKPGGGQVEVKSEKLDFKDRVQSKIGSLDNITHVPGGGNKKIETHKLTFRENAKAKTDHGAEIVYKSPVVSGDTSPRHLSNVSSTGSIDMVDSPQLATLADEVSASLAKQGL

The assay has as its target Microtubule-associated protein tau (Homo sapiens) (UniProt P10636). The assay is described as follows: qHTS for Inhibitors of Tau Fibril Formation, Thioflavin T Binding. [Related pubchem assays: 596 ]. A general note: qHTS replaces the single test concentration by a dilution series.
Turning to `Cl[Te]1(Cl)OCCO1`, the Potency is 5.62 µM (active).
